According to PubChem BioAssay (NCI):
Where “and” joins values, the source holds several entries; their conditions need not be identical. Equal values may be shown once. The panel holds about 79,000 compounds, 15% with a hit somewhere; the sample as a whole holds those more often. Rule as the data show it: active = growth inhibition above about 70%; inactive = the rest.

Experiments:
[1] = NCI Yeast Anticancer Drug Screen. Data for the rad50 strain (AID 155);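 also: 0% = growth of vehicle-only cultures of the same strain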; conditions: S. cerevisiae rad50 strain growth inhibition, stronger effect = higher value; at 50.0 µM unless noted
In short: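 A DNA repair-deficient yeast mutant serves as the test organism; compound-induced growth inhibition is calculated against vehicle-treated cells.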

[2] = NCI Yeast Anticancer Drug Screen. Data for the mec2-1 strain (AID 157); conditions: S. cerevisiae mec2-1 strain, stronger effect = higher value; at 50.0 µM unless noted
In short: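 Growth inhibition is read against vehicle-treated controls after compound exposure of the mec2-1 yeast strain, which is defective in DNA damage repair or cell cycle control.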

[3] = NCI Yeast Anticancer Drug Screen. Data for the sgs1 mgt1 strain (AID 161);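 also: 0% = growth of cultures given vehicle only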; conditions: S. cerevisiae sgs1 mgt1 strain, stronger effect = higher value; at 50.0 µM unless noted
In short: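 Compounds are added to genetically altered yeast, and growth is compared with cultures given vehicle alone to give percent inhibition.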

[4] = NCI Yeast Anticancer Drug Screen. Data for the cln2 rad14 strain (AID 165);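 also: 0% = growth equal to vehicle treated cultures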; conditions: S. cerevisiae cln2 rad14 strain, stronger effect = higher value; at 50.0 µM unless noted
In short: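 Growth inhibition, relative to vehicle-treated controls, is the read-out. The test organism is a yeast strain with defined genetic alterations, cln2 rad14.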

[5] = NCI Yeast Anticancer Drug Screen. Data for the bub3 strain (AID 167); conditions: S. cerevisiae bub3 mutant strain, stronger effect = higher value; at 50.0 µM unless noted
In short: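 Inhibition values come from growth of compound-treated mutant yeast normalised to vehicle-treated controls.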

[6] = NCI Yeast Anticancer Drug Screen. Data for the mlh1 rad18 strain (AID 175); conditions: S. cerevisiae mlh1 rad18 strain growth inhibition, stronger effect = higher value; at 50.0 µM unless noted
In short: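 Cells of a genetically altered yeast strain, deficient in DNA damage repair, were treated with compound. Their growth was then compared with that of vehicle-treated cultures to give inhibition.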

Measured: growth inhibition

BrCC(Br)C1OCCCO1 (stereo not given)
inactive: [1] 18.4% | [2] 18.1% | [3] 38.4% | [4] 22.4% | [5] 5.25% | [6] 34.6%

O=C(O)c1cscc1Cc1cccs1
inactive: [1] 0.05% | [2] -13.7% | [3] -43.6% | [4] -30.6% | [5] -76% | [6] 13.7%

NC(=O)C(c1ccccc1)C1(O)CCCCC1 (stereo not given)
inactive: [1] 7.7% | [2] 5.7% | [3] 9.7% | [4] 6.95% | [5] 3.2% | [6] 11.4%

COc1ccc(C)cc1Sc1ccc([N+](=O)[O-])cc1C
inactive: [1] 0.65% | [2] -17.9% | [3] -8.35% | [4] -19.2% | [5] 8.95% | [6] -19.2%

O=C(O)c1ccccc1Br
inactive: [1] 1.1% | [2] 5.4% | [3] -13.6% | [4] -6.95% | [5] -17.4% | [6] -3.35%

CCCOC(=O)c1ccc([N+](=O)[O-])cc1
inactive: [1] 16.4% | [2] 4.2% | [3] 14.2% | [4] 8.75% | [5] -16.7% | [6] -23.1%

CC(=O)OC1CC2CC1C1OC21 (stereo not given)
inactive: [1] -2.25% | [2] -15.3% | [3] -22.1% | [4] -1.8% | [5] -11.7% | [6] -6.65%

CC(=O)Nc1ccc(S(=O)(=O)NC(C)=O)cc1
inactive: [1] -5.8% | [2] -8.75% | [3] -2.7% | [4] -20.4% | [5] 6.7% | [6] 12.6%

CCOc1ccc([N+](=O)[O-])cc1[N+](=O)[O-]
inactive: [1] 43.3% | [2] 2.1% | [3] -11.3% | [4] -55.5% | [5] -25.6% | [6] -2.6%

Cc1cc2c(c(C(=O)O)c1C)-c1cccc(Cl)c1C2=O
inactive: [1] -15.7% | [2] -2.3% | [3] -23.2% | [4] -20.2% | [5] -13.3% | [6] -27.4%

CCOC(=O)C12CCCC1(O)N(NC(N)=O)C(C)=C2C(=O)OC (stereo not given)
inactive: [1] 10.2% | [2] -5.1% | [3] 3.05% | [4] -69.1% | [5] -11.9% | [6] 6.2%

CCOC(=O)/C(F)=C/c1ccc(C#N)cc1
inactive: [1] 29.3% | [2] -19.9% | [3] -4.25% | [4] 3.7% | [5] 8.35% | [6] 15.8%

O=S1(=O)C2C=CC1C(Br)C(Br)CC2 (stereo not given)
inactive: [1] -9.4% | [2] 13.9% | [3] 26.8% | [4] 12% | [5] -0.15% | [6] 20.4%

CCOC(=O)CN(c1ccccc1)c1nc(=[N+](C)C)ss1
inactive: [1] 7.05% | [2] 0.65% | [3] 6.8% | [4] 2.55% | [5] 1.35% | [6] 22.9%

CC(C)NCC(O)c1ccc(O)c(O)c1 (stereo not given)
inactive: [1] 31.9% and -20.8% | [2] -10.6% and -23.4% | [3] -3.35% and 16.2% | [4] 14.7% and -52% | [5] 18.7% and 27.4% | [6] -0.1% and -4.95%

CCc1ccc(NN=Nc2ccccc2C#N)cc1
inactive: [1] 8.1% | [2] 15.8% | [3] 16.2% | [4] -12.7% | [5] -1.65% | [6] 16.8%

CCCCCCCCC1OC1CCCCCCCCOCC(O)CO (stereo not given)
inactive: [1] 18.9% | [2] -9.95% | [3] -1.9% | [4] -1.2% | [5] -0.6% | [6] -1.6%

C=C1C2CCC3(CCC4C5(C)CCCC4(C=[N+](CCO)C5)C3C2)C1O (stereo not given)
inactive: [1] -20.7% | [2] -22.5% | [3] -27.9% | [4] 14.1% | [5] -17.6% | [6] -28.6%

O=C1NC2OCC(O)C(O)C2O1 (stereo not given)
inactive: [1] 4.6% | [2] 10.1% | [3] -4.15% | [4] 12.4% | [5] 22.4% | [6] 6.45%

COc1ccc2oc(-c3cc4cc(OC)ccc4o3)cc2c1
inactive: [1] -10.7% | [2] -5.7% | [3] -12.8% | [4] -17.9% | [5] -61.2% | [6] -0.55%
